# Reference: PubChem BioAssay (Tox21)
# Activity calls are given as the source filed them. Calls follow the shape of the dose curve; as a rule, active = well fitted curve in the direction sought with a large enough effect in the repeat runs; inconclusive = weak or mixed curves; inactive = flat fitted curve, though single readings scatter.
# Assay: qHTS assay to test for compound auto fluorescence at 460 nm (blue) in HEK293 cells (AID 720678)
# Settings: blue autofluorescence 405/460 nm; series mostly up to 91.3 µM
# Source text: National Center for Advancing Translational Sciences [NCATS]
# NIH Chemical Genomics Center [NCGC]
# U.S. Environmental Protection Agency [EPA]
# National Institutes of Environmental Health Sciences [NIEHS]
# National Toxicology Program [NTP]
# U.S. Food and Drug Administration [FDA]
# Compound auto fluorescence often interferes with screening of the compound library against various biological targets and signaling pathways. Some of these compounds may have fluorophoric properties. Such properties may interfere with the assay outputs resulting in false positives and/or negatives. To decrease such complications and ensure the compound activities are relevant in terms of biological response, the Tox21 10K compound library was screened for auto fluorescence.
# From the fluorophores used as reporter signals in our screening assays, the auto fluorescence equivalencies of compounds against three fluorophores have been evaluated: Triamterene, Fluorescein and Rose Bengal sodium for blue, green and red fluorescence, respectively. The fluorescence intensities were measured using Excitation/Emission wavelengths at 405/460nm, 485/535nm and 540/590nm for blue, green and red labels, respectively. This assay includes the blue fluorescence data.
# Tox21 Assay Protocol Summary:
# 2,000 HEK293 cells in 5 uL of culture medium containing 10% dialyzed FBS per well were dispensed into black wall/clear bottom 1536-well plates using a Multidrop Combi Dispenser (Thermo Scientific). The assay plates were incubated for 4-5 hr at 37C to allow cell attachment to the well bottom, followed by the transfer of 23 nL compound or DMSO vehicle by a pintool work station (Kalypsys, San Diego, CA). After the assay plates were incubated overnight at 37C and 5% CO2, fluorescence intensities in the assay plates were measured by an Envision (PerkinElmer, Shelton, CT) plate reader using three labels for measuring blue, green and red fluorescence at […] 460, 535 and 590nm respectively.
row,Compound,outcome
1,CC(C)N1C(=O)c2ccccc2NS1(=O)=O,inactive
2,CC(Br)C(=O)O (stereo not given),inactive
3,C1CC2OC2CC1C1CO1 (stereo not given),inactive
4,OCCN(CCO)CCO,inactive
5,CCN(CC)c1ccccc1,inactive
6,COc1ccc2c3c1O[C@H]1[C@@H](O)C=C[C@H]4[C@@H](C2)N(C)CC[C@@]341,inactive
7,CC(C)(C)C(O)(CCc1ccc(Cl)cc1)Cn1cncn1 (stereo not given),inactive
8,CCOP(=S)(OCC)Oc1cnc2ccccc2n1,inactive
9,O=c1[nH]c(=O)[nH]c(=O)[nH]1,inactive
10,C1CN2CCN1CC2,inactive
11,CC1OC(C)OC(C)O1 (stereo not given),inactive
12,Oc1ccccc1Cl,inactive
13,CCCCCOC(=O)c1ccccc1C(=O)OCCCCC,inactive
14,Cc1ccccc1O,inactive
15,CC(=O)C=C(C)C,inactive
16,[O-][Cl+2]([O-])O,inactive
17,Cn1cc(-c2ccccc2)c(=O)c(-c2cccc(C(F)(F)F)c2)c1,inactive
18,NCCc1ccc(O)cc1,inactive
19,O=[N+]([O-])c1ccc([As](=O)(O)O)cc1,inactive
20,Nc1ccc(Oc2ccc(N)cc2)cc1,inactive

row,Compound,outcome
1,ClCc1cccnc1,inactive
2,CC(C)(Cl)Cl,inactive
3,CCC12COCN1COC2,inactive
4,O=NN1CCCCCCC1,inactive
5,Cc1cccc([N+](=O)[O-])c1,inactive
6,COC(=O)c1ccccc1N,inactive
7,CN(N=O)c1ccccc1,inactive
8,C=CC(N)=O,inactive
9,CC(Oc1ccc(Cl)cc1Cl)C(=O)O (stereo not given),inactive
10,O=NN1CCCC1,inactive
11,CCC[CH2][Sn]([Cl])([Cl])[Cl],inactive
12,C#CCN(C)[C@H](C)Cc1ccccc1,inactive
13,Clc1ccccc1Cl,inactive
14,Nc1ccc(Br)cc1,inactive
15,CN(C)CCO,inactive
16,CN(C)[C@@H]1C(=O)C(C(N)=O)=C(O)[C@@]2(O)C(=O)C3=C(O)c4c(O)cccc4[C@@](C)(O)[C@H]3C[C@@H]12,inactive
17,CCNc1nc(NC(C)(C)C)nc(SC)n1,inactive
18,CCCCN(CC)C(=O)SCCC,inactive
19,CCc1cccc(C)c1N(C(=O)CCl)C(C)COC (stereo not given),inactive
20,ClCCBr,inactive
